From the supplement of paper PMC6992640
Structures can show the parent of a compound that is named as a salt. ± gives the standard deviation of the averaged measurements.

Key:
Experiment in all cases: cell viability (% of vehicle); higher = less cytotoxic
Details in all cases: 10 µM; 72 h
HCI01 = test system: HCI01 (cells of a triple-negative basal-like breast cancer xenograft)
HCI03 = test system: HCI03 (cells of an ER-positive luminal breast cancer xenograft)
HCI09 = test system: HCI09 (cells of a triple-negative luminal androgen receptor type breast cancer xenograft)
HCI11 = test system: HCI11 (cells of an ER-positive luminal breast cancer xenograft)
HCI13 = test system: HCI13 (cells of an ER-positive luminal breast cancer xenograft)
HCI16 = test system: HCI16 (cells of a triple-negative basal-like breast cancer xenograft)
UCD52 = test system: UCD52 (cells of a triple-negative basal-like breast cancer xenograft)
WHIM2 = test system: WHIM2 (cells of a triple-negative basal-like breast cancer xenograft)
WHIM30 = test system: WHIM30 (cells of a triple-negative basal-like breast cancer xenograft)
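Note: PDX cells carrying CMV promoter-driven luciferase, viability read as total photon flux per second by IVIS imaging following D-luciferin, vehicle control 0.1% DMSO.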

Row | Structure (SMILES) | cell viability (HCI01) | cell viability (HCI03) | cell viability (HCI09) | cell viability (HCI11) | cell viability (HCI13) | cell viability (HCI16) | cell viability (UCD52) | cell viability (WHIM2) | cell viability (WHIM30)
1 | COc1cc2nc(N3CCN(C(=O)c4ccco4)CC3)nc(N)c2cc1OC.Cl [Prazosin HCl] | 152 ± 2.9 | 129 | 36.9 ± 1.6 | 131 | 108 ± 16 | 156 | 140 ± 7.2 | 52.5 ± 4.7 | 114 ± 1.7
2 | Cc1c(O)cccc1C(=O)NC(CSc1ccccc1)C(O)CN1CC2CCCCC2CC1C(=O)NC(C)(C)C (configuration not stated) [Nelfinavir] | 117 ± 39 | 93.4 | 52.9 ± 40 | 97.2 | 89.3 ± 0.59 | 101 | 68.7 ± 4 | 89.2 ± 16 | 61.5 ± 6.5
3 | C[N+](C)(C)CC(=O)[O-] [Betaine] | 107 ± 33 | 140 | 103 ± 12 | 90.7 | 140 ± 1.5 | 116 | 106 ± 5.9 | 99.7 ± 16 | 90 ± 12
4 | Cc1ccc2c(Cl)cc(Cl)c(O)c2n1 [Chlorquinaldol] | 102 ± 27 | 109 | 31.6 ± 15 | 52.7 | 105 ± 17 | 105 | 69.6 ± 16 | 94.2 ± 31 | 94 ± 5.7
5 | CCCNC(C)C(=O)Nc1c(C)csc1C(=O)OC.Cl (configuration not stated) [Articaine HCl] | 104 ± 4.9 | 115 | 116 ± 7 | 96.9 | 79.6 ± 10 | 133 | 94.3 ± 5.7 | 104 ± 18 | 129 ± 5.7
6 | CC(=O)Oc1cc2c(s1)CCN(C(C(=O)C1CC1)c1ccccc1F)C2 (configuration not stated) [Prasugrel] | 76.6 ± 67 | 164 | 114 ± 4.9 | 120 | 81.6 ± 18 | 122 | 113 ± 20 | 102 ± 28 | 112 ± 16
7 | COCCCCC(=NOCCN)c1ccc(C(F)(F)F)cc1.O=C(O)C=CC(=O)O [Fluvoxamine maleate] | 120 ± 4.3 | 111 | 90.71 ± 0.25 | 93 | 94.6 ± 7.2 | 67.7 | 84.9 ± 8.5 | 69.3 ± 19 | 107 ± 4.1
8 | Br.COc1ccc2c3c1O[C@H]1C[C@@H](O)C=C[C@@]31CCN(C)C2 [Galanthamine HBr] | 113 ± 6.7 | 102 | 97.02 ± 0.17 | 93.2 | 80.4 ± 8.2 | 73.8 | 97.8 ± 2.6 | 79.7 ± 12 | 118 ± 24
9 | COc1ccc(CNc2nc(N3CCCC3CO)ncc2C(=O)NCc2ncccn2)cc1Cl (configuration not stated) [Avanafil] | 155 ± 7.5 | 117 | 102 ± 23 | 143 | 123 ± 11 | 121 | 104 ± 15 | 130 ± 2.6 | 135 ± 7.5
10 | CCCOc1ccc(C(=O)OCCN(CC)CC)cc1N.Cl [Proparacaine HCl] | 99.6 ± 12 | 165 | 91 ± 17 | 91.9 | 111 ± 5.8 | 109 | 102 ± 11 | 97.1 ± 7.6 | 114 ± 13
11 | CC(C)(Oc1ccc(Cl)cc1)C(=O)O [Clofibric Acid] | 109 ± 22 | 119 | 79.6 ± 22 | 99.3 | 94.8 ± 9.6 | 97.8 | 81.1 ± 14 | 93.3 ± 20 | 109.5 ± 0.67
12 | CN(C)CCc1c[nH]c2ccc(Cn3cncn3)cc12.O=C(O)c1ccccc1 [Rizatriptan Benzoate] | 108 ± 11 | 118 | 137 ± 72 | 121 | 110 ± 21 | 106 | 102 ± 9.9 | 86.3 ± 21 | 124 ± 6.5
13 | CC(Cc1cc2c(c(C(N)=O)c1)N(CCCO)CC2)NCCOc1ccccc1OCC(F)(F)F (configuration not stated) [Silodosin] | 103 ± 7.4 | 99.5 | 106 ± 39 | 127 | 96.6 ± 16 | 117 | 82.5 ± 14 | 98 ± 21 | 94.2 ± 6.5
14 | Nc1nc(=O)c2ncn(COC(CO)CO)c2[nH]1 [Ganciclovir] | 63.1 ± 33 | 124 | 94.8 ± 2 | 97.9 | 112 ± 17 | 126 | 87.3 ± 5.8 | 93.5 ± 46 | 142.4 ± 1.3
15 | CN1CCN(c2nc(C3=C(c4c[nH]c5ccccc45)C(=O)NC3=O)c3ccccc3n2)CC1 [Sotrastaurin (AEB071)] | 134 ± 40 | 102 | 173 ± 34 | 136 | 109 ± 1.9 | 111 | 63.9 ± 1.5 | 195 ± 10 | 111 ± 6.1
16 | COc1cc2nc(N3CCN(C(=O)C4COc5ccccc5O4)CC3)nc(N)c2cc1OC.CS(=O)(=O)O (configuration not stated) [Doxazosin Mesylate] | 116.9 ± 0.43 | 94.7 | 73.2 ± 34 | 83.3 | 103 ± 15 | 123 | 92.4 ± 14 | 62.6 ± 10 | 117 ± 13
17 | CCCc1ncc(C[n+]2ccccc2C)c(N)n1.Cl.[Cl-] [Amprolium HCl] | 129 ± 15 | 135 | 102 ± 4.4 | 104 | 128 ± 7 | 145 | 71.4 ± 27 | 110 ± 7.3 | 99.4 ± 13
18 | O=c1oc2c(O)c(O)cc3c(=O)oc4c(O)c(O)cc1c4c23 [Ellagic acid] | 102 ± 15 | 144 | 100 ± 3 | 105 | 177 ± 43 | 125 | 103.5 ± 0.7 | 118 ± 11 | 115 ± 11
19 | CO[C@H]1/C=C/O[C@@]2(C)Oc3c(C)c(O)c4c(c3C2=O)C(=O)/C(=C/NN2CCN(C)CC2)C(=C4O)NC(=O)/C(C)=C/C=C/[C@H](C)[C@H](O)[C@@H](C)[C@@H](O)[C@@H](C)[C@H](OC(C)=O)[C@@H]1C [Rifampin] | 86.5 ± 29 | 133 | 85.8 ± 2.5 | 94.5 | 108 ± 16 | 145 | 82.91 ± 0.51 | 64 ± 0.77 | 94.88 ± 0.76

Row | Structure (SMILES) | cell viability (HCI01) | cell viability (HCI03) | cell viability (HCI09) | cell viability (HCI11) | cell viability (HCI13) | cell viability (HCI16) | cell viability (UCD52) | cell viability (WHIM2) | cell viability (WHIM30)
20 | CN(CCOc1ccc(CC2SC(=O)NC2=O)cc1)c1ccccn1 (configuration not stated) [Rosiglitazone] | 176 ± 35 | 162 | 129 ± 33 | 153 | 189 ± 26 | 142 | 124 ± 10 | 174 ± 17 | 199 ± 3.1
21 | O=C([O-])CCCc1ccccc1.[Na+] [Sodium Phenylbutyrate] | 122 ± 6.5 | 135 | 101 ± 19 | 117 | 124 ± 8.9 | 127 | 103 ± 16 | 103.7 ± 0.73 | 162 ± 27
22 | COc1cc(OC)c(C(=O)CCCN2CCCC2)c(OC)c1.Cl [Buflomedil HCl] | 95.4 ± 3.3 | 131 | 95.6 ± 15 | 94.4 | 86.6 ± 2.6 | 122 | 92.5 ± 16 | 117 ± 28 | 134 ± 2.4
23 | CCn1cc(C(=O)O)c(=O)c2cc(F)c(N3CCNCC3)cc21 [Norfloxacin] | 104 ± 11 | 143 | 116 ± 27 | 101 | 163 ± 52 | 166 | 130 ± 8.1 | 80.5 ± 17 | 160 ± 12
24 | O=c1[nH]c(=O)n(C2CC(O)C(CO)O2)cc1C(F)(F)F (configuration not stated) [Triflurdine (Viroptic)] | 123 ± 1.4 | 132 | 137 ± 70 | 111 | 147 ± 24 | 97.1 | 116 ± 1.5 | 87.8 ± 36 | 132 ± 15
25 | C/C=C/C1=C(C(=O)O)N2C(=O)[C@@H](NC(=O)[C@H](N)c3ccc(O)cc3)[C@@H]2SC1 [Cefprozil] | 97.6 ± 3.2 | 174 | 103 ± 22 | 97 | 85.4 ± 1.5 | 115 | 107 ± 8.6 | 93.4 ± 26 | 115 ± 7.5
26 | CN(C)c1cc(NC(=O)CNC(C)(C)C)c(O)c2c1CC1CC3C(N(C)C)C(=O)C(C(N)=O)=C(O)C3(O)C(=O)C1=C2O (configuration not stated) [Tigecycline] | 80 ± 10 | 121 | 95.8 ± 8.5 | 81.9 | 129 ± 23 | 120 | 96.7 ± 21 | 102 ± 22 | 129 ± 8.6
27 | CN(C)C(CCOc1cccc2ccccc12)c1ccccc1.Cl (configuration not stated) [Dapoxetine HCl] | 87.4 ± 15 | 79.4 | 96.9 ± 11 | 74.2 | 95.1 ± 13 | 70 | 47.9 ± 5.3 | 65.2 ± 12 | 98.4 ± 1.4
28 | CC(=O)C1CCC2C3CC=C4CC(O)CCC4(C)C3CCC12C (configuration not stated) [Pregnenolone] | 141 ± 20 | 126 | 76 ± 7 | 84.5 | 175 ± 44 | 111 | 75.4 ± 2.4 | 99 ± 3.8 | 116 ± 19
29 | CC(CN1c2ccccc2Sc2ccccc21)N(C)C (configuration not stated) [Promethazine HCl] | 106 ± 15 | 90 | 75.8 ± 5.4 | 92.9 | 96.1 ± 3.6 | 107 | 73.3 ± 6.1 | 85 ± 17 | 114 ± 7.7
30 | CC(C)(C)NCC(O)c1ccc(O)c(CO)c1.O=S(=O)(O)O (configuration not stated) [Salbutamol Sulfate] | 103 ± 5.9 | 104 | 97.4 ± 19 | 90.5 | 106 ± 21 | 104 | 85.4 ± 4.9 | 92.9 ± 19 | 114 ± 6.2
31 | CC12C=CC(=O)C=C1CCC1C2C(=O)CC2(C)C1CCC2(O)C(=O)CO (configuration not stated) [Prednisone] | 71.1 ± 46 | 93.9 | 118 ± 37 | 98.9 | 165 ± 8.5 | 138 | 103 ± 3.1 | 92.6 ± 38 | 130 ± 13
32 | COc1ccc2c(c1)c(CC(=O)OCC(=O)O)c(C)n2C(=O)c1ccc(Cl)cc1 [Acemetacin] | 108 ± 3.5 | 113 | 97.6 ± 29 | 97.4 | 111 ± 9 | 106 | 78.2 ± 5 | 86.9 ± 22 | 76.6 ± 11
33 | COc1nc(C)nc(Cl)c1NC1=NCCN1 [Moxonidine] | 102 ± 7.2 | 116 | 103 ± 15 | 115 | 98.9 ± 5.5 | 95.3 | 82.9 ± 13 | 116 ± 12 | 118 ± 8.7
34 | COc1ccccc1Oc1c(NS(=O)(=O)c2ccc(C(C)(C)C)cc2)nc(-c2ncccn2)nc1OCCO [Bosentan] | 110 ± 16 | 95.1 | 71.1 ± 21 | 86.4 | 83.7 ± 5.7 | 104 | 111 ± 2.8 | 114 ± 36 | 114 ± 3.2
35 | CC12CCC(O)CC1=CCC1C2CCC2(C)C(c3cccnc3)=CCC12 (configuration not stated) [Abiraterone] | 138 ± 7.1 | 168 | 86.1 ± 4.6 | 76.6 | 145 ± 42 | 111 | 94.1 ± 9.2 | 131 ± 6.1 | 156 ± 22
36 | CCOC(=O)c1ccc(OC(=O)CCCCCN=C(N)N)cc1.CS(=O)(=O)O [Gabexate mesylate] | 170 ± 9.1 | 122 | 98 ± 3.2 | 147 | 96.8 ± 1.2 | 159 | 142 ± 6.2 | 111 ± 10 | 180 ± 27
37 | CNC1C(OC2C(OC3C(O)C(O)C(N=C(N)N)C(O)C3N=C(N)N)OC(C)C2(O)C=O)OC(CO)C(O)C1O.CNC1C(OC2C(OC3C(O)C(O)C(N=C(N)N)C(O)C3N=C(N)N)OC(C)C2(O)C=O)OC(CO)C(O)C1O.O=S(=O)(O)O.O=S(=O)(O)O.O=S(=O)(O)O (configuration not stated) [Streptomycin sulfate] | 82.6 ± 31 | 97.7 | 84.6 ± 5.9 | 82.9 | 90 ± 1.7 | 103 | 84.1 ± 3.6 | 81.8 ± 12 | 86.6 ± 7.4
38 | Cc1nccn1CC1CCc2c(c3ccccc3n2C)C1=O.Cl.O.O (configuration not stated) [Ondansetron hydrochloride dihydrate] | 101 ± 12 | 82.1 | 117 ± 49 | 107 | 143 ± 6 | 106 | 83.84 ± 0.49 | 88.3 ± 12 | 68.2 ± 14
